Molecules are shown by their SMILES. This is part of a sample that, as a whole, favours compounds with a hit. Of some 83,000 tested, about 20% had one in any assay.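 Growth was measured after 48 h exposure to one concentration of compound in 96-well plates. Values under 10 count as active.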 Unmarked numbers belong to inactive results. Calls of active or inactive are those of the source.

The subject of the assay is PC-3 prostate. Put plainly: NCI-60 one-dose screen, 48 h (100 = growth as untreated, 0 = no growth, -100 = all killed). The conditions noted are these: 10 µM. As for the experimental part:
Growth inhibition of the PC-3 human tumor cell line is measured as a screen for anti-cancer activity. Cells are grown in 96 well plates and exposed to the test compound for 48 hours. Compounds are tested at a single concentration, which is 10^-5 M for most compounds. The reported endpoint is percent growth (GI% or GIPRCNT), where numbers from 0 - 100% represent growth inhibition, and numbers from -100% - 0 represent cell death. For example, a value of 40 represents 60% growth inhibition. A value of 0 means no net growth occurred over the course of the experiment. A value of -40 indicates 40% of cells at the beginning of the experiment died by the end of the experiment. A value of -100 means all cells are dead at the end of the experiment.
NCI-60 Human Tumor Cell Lines Screen was performed using the standard one-dose NCI protocol, which is described in more detail at https://dtp.cancer.gov/discovery_development/nci-60/default.htm.
Compounds with GIPRCNT values below 10 were considered active. Activity score was based on GIPRCNT using the following formula: […]
Score is 0 for GIPRCNT values of 100 or above, 50 for GIPRCNT values of 0, and 100 for GIPRCNT values of -100.
Consider `COc1cc(CNC(=O)C2CSC3(C)c4ccccc4C(=O)N23)cc(OC)c1OC` (stereo not given), for which the growth is 90%.

For the compound `N=C1S/C(=C/c2ccc(-c3ccc4c(c3)C(=O)NC4=O)o2)C(=O)N1c1ccc(Br)cc1`, the growth is -2.15% (active).

Take `COc1ccc(Nc2cnc3cc(NS(=O)(=O)c4ccc(C)cc4)ccc3n2)cc1`: the growth is 101%.

Consider `COc1cc(/C=C/c2cc(/C=C/c3ccc(O)c(OC)c3)n(C(=O)Nc3ccc(C)cc3)n2)ccc1O`, for which the growth is 8.08% (active).

Turning to `COc1ccc(-c2n[nH]nc2-c2cc(OC)c3c(c2OC)OCO3)cc1`, the growth was 26.3%.

`N#CC1=CC2CN(Cc3ccccc3)C1C1C(=O)N(c3ccccc3)C(=O)C21` (stereo not given): the growth is 101%.

Consider `CCCCN(CCCC)C(=O)[C@H](CC)[C@@H]1CC[C@@H](C)[C@@H]([C@H](C)[C@@H](O)[C@@H](C)C(=O)[C@H](CC)C2O[C@]3(C=C[C@@H](O)[C@]4(CC[C@@](C)([C@H]5CC[C@](O)(CC)[C@H](C)O5)O4)O3)[C@H](C)C[C@@H]2C)O1` (stereo not given in full), for which the growth was 4.26% (active).

As for `CCCCC(CC)CN=C(N)NC(N)=NCCCCCCN=C(N)NC(N)=NCC(CC)CCCC` (stereo not given), the growth was -69.7% (active).

Consider `C[C@@H](O)[C@H]1C(=O)N2C(C(=O)O)=C(SC3CN[C@H](C(=O)N(C)C)C3)[C@H](C)[C@H]12` (stereo not given in full), for which the growth was 92.4%.

Regarding `CCOC(=O)C1=CSC2=NC3=C(CCC/C3=C\c3cc(OC)c(OC)c(OC)c3)C(c3cc(OC)c(OC)c(OC)c3)N12` (stereo not given), the growth was 77.1%.

For the compound `O=C(O)c1cc([N+](=O)[O-])ccc1Oc1ccccc1`, the growth was 89.2%.

On to `COc1cc(C(=O)N2CCN(c3cc4c(cc3F)c(=O)c(C(=O)NO)cn4C3CC3)CC2)cc(OC)c1OC`, for which the growth is 93.6%.

With `COC1OC(COS(=O)OC)C(O)C(O)C1OS(=O)OC` (stereo not given), the growth was 100%.

With `CC(C)CCN(CCC(C)C)CC(=O)Nc1ccc(S(=O)(=O)c2ccc(NC(=O)CN(CCC(C)C)CCC(C)C)cc2)cc1`, the growth was 39.7%.

For the compound `O=c1oc2c(cc1-c1ccc(F)cc1)C(O)Oc1ccccc1-2` (stereo not given), the growth was 92.9%.

Consider `O=C1/C=C/[C@@H](O)[C@@H]2C[C@@H](O)C[C@H]2/C=C/CCC[C@H](C(F)(F)F)O1`, for which the growth is 25.1%.

Regarding `O[C@@H]1CO[C@H]2[C@@H]1OC[C@@H]2O`, the growth is 90%.

As to `Cc1ccc(C2NC(=S)N3C(c4ccc(C)cc4)NC(=S)N23)cc1` (stereo not given), the growth is 34.4%.

With `Cc1cc(C(C#N)c2ccc(Cl)cc2)c(Cl)cc1NC(=O)c1cc(I)cc(I)c1O` (stereo not given), the growth is 13.8%.

As to `Nc1nc(Cn2c(-c3nonc3N)nc3ccccc32)nc(N2CCCCC2)n1`, the growth is 78%.

As to `C/C(=C/CCC(C)[C@@H]1CC[C@]2(C)C3=C(CC[C@@]12C)[C@@]1(C)CCC(=O)C(C)(C)[C@@H]1CC3)C(=O)O` (stereo not given in full), the growth is -29.8% (active).

In the case of `CSc1ccc(-c2cc(-c3ccc(NC(=O)CCCN4CCCC4)cc3)nc(-c3ccc(NC(=O)CCCN4CCCC4)cc3)c2)cc1`, the growth is 40.8%.

For `Cc1cc(CSc2ccccc2C(=O)N2CC=C(c3ccccc3)CC2)on1`, the growth is 82.9%.

Consider `c1ccc(/C(=N\Nc2ccc3ccccc3n2)c2ccccn2)cc1`, for which the growth was 19.4%.

Take `CCCCN(CCCC)C(=O)[C@H](CC)[C@@H]1CC[C@@H](C)[C@@H]([C@H](C)[C@@H](O)[C@@H](C)C(=O)[C@H](CC)C2O[C@]3(C=CC(=O)[C@]4(CC[C@@](C)([C@H]5CC[C@](O)(CC)[C@H](C)O5)O4)O3)[C@H](C)C[C@@H]2C)O1` (stereo not given in full): the growth was 12.5%.

On to `CCN(CC)CCCC(Nc1c2ccc(Cl)cc2nc2ccc(OC)cc12)c1ccc(F)cc1` (stereo not given), for which the growth is 73%.

Regarding `O=S(=O)(Oc1ccc(-c2ccc3sccc3c2)cc1)c1ccccc1`, the growth is 91%.

For `COc1cc2cc(Oc3ccc(NC(=O)Nc4ccc(C(F)(F)F)cc4)cc3)c(C)nc2cc1OC`, the growth was 48.3%.

Take `CCOC(=O)c1cocc1C(=O)O`: the growth was 112%.

Regarding `Nc1ncnc2c1ncn2C1(CO)OCC(O)C(O)C1O` (stereo not given), the growth is 103%.

`CC(C)(C)OC(=O)CN1CCc2c(sc3ncnc(N/N=C/c4cccc5ccccc45)c23)C1`: the growth is 31.9%.

Take `O=C(c1ccccc1)N(C(=O)c1ccccc1)N1CCCC1`: the growth is 88.4%.

With `COc1cc(-c2nn(-c3cccc(NC(=O)NCCNS(=O)(=O)c4ccc(Cl)cc4)c3)cc2-c2ccncc2)ccc1Cl`, the growth was 7.5% (active).

With `COc1cc(-c2nn(-c3cccc(NC(=O)NCCNC(=O)c4ccccc4)c3)cc2-c2ccncc2)ccc1Cl`, the growth is 6.41% (active).

Take `CC(C)(C)OC(=O)N1CCc2c(sc3ncnc(N/N=C/c4cccc(Br)c4)c23)C1`: the growth was 44.4%.

For `CC(=O)C1N=NCC1c1ccccc1` (stereo not given), the growth is 95.5%.

On to `CN(C)CCOc1ccccc1NC1=C(Cl)C(=O)C(Nc2ccccc2OCCN(C)C)=C(Cl)C1=O`, for which the growth is 84.3%.

With `Nc1cc(Br)c(-c2nn3c(CCC(=O)c4nc5ccccc5[nH]4)nnc3s2)c(Br)c1`, the growth was 87.1%.

Take `CC(C)c1cc(N=O)cc(C(C)C)c1O`: the growth was 97.5%.

Take `CC(C)N(CCOc1cccc(-c2nc3sccn3c2-c2ccnc(S(C)(=O)=O)n2)c1)C(C)C`: the growth is 72.7%.
